This assay can be described thus: High-throughput drug toxicity screening in the BPDCN cell line Cal-1 (AID 1224825). To be noted: Cal-1 BPDCN cell viability, qHTS; at 45.8 µM (top of the series) unless noted. The text has this:
Blastic plasmacytoid dendritic cell neoplasm (BPDCN) is a rare, aggressive and largely incurable hematologic malignancy originating from plasmacytoid dendritic cells (pDCs). Although an initial response to chemotherapy is common, BPDCN prognosis is extremely poor and most patients relapse with drug-resistant disease leading to a median overall survival of ~1 year after diagnosis. To explore novel potential therapeutic strategies in BPDCN, we performed a high-throughput drug toxicity screening in BPDCN cell liens, using of a library of 1,912 small molecules, enriched for compounds that are either approved or in early stages of development for cancer therapy.
A total of 500 exponentially growing Cal-1 cells were seeded per well in 5 uL of media (RPMI + Glutamine, without phenol red plus10% FBS and 1X Pen/Strep) into 1536-well solid white high base tissue culture treated Greiner One Bio Plates (789173-F), using a multidrop combi dispenser and a small sterile cassette. Compounds and controls totaling 23nL per well (negative control DMSO and positive control 9.2 uM Bortezomib-final) were immediately added to the plates using a 1536 head pin tool from Kalypsys. The plates were then covered with stainless steel gasket lids from Kalypsys and incubated for 48 hours at 37C under 95% relative humidity with 5% CO2. After 48 hours, the plates were removed and allowed to reach room temperature before 3 uL of Cell Titer Glo reagent (Promega) were added using an Aurora Flying Reagent Dispenser Bioraptor. The plates were then spun at 1000 rpms to remove bubbles and incubated for 15 minutes at room temperature before reading on a ViewLux using a luminescent filter with a 10 second exposure. The relative luciferase units were used to calculated percent activity using DMSO as 100% and Bortezomib as 0%.
On the technique in general: qHTS replaces the single test concentration by a dilution series.
On to `CC(C)c1cc(-c2n[nH]c(=O)n2-c2ccc3c(ccn3C)c2)c(O)cc1O`, for which the viability (% of control) worked out at 10.7%. As for `Clc1cccc(-c2nnnn2Cc2cccnc2)c1Cl`, the viability (% of control) is 95.3%.

Regarding `COc1ccc(CC2c3cc(OC)c(OC)cc3CC[N+]2(C)CCC(=O)OCCCCCOC(=O)CC[N+]2(C)CCc3cc(OC)c(OC)cc3C2Cc2ccc(OC)c(OC)c2)cc1OC` (stereo not given), the viability (% of control) is 99% [at 5.15 µM]. Take `CC=C1NC(=O)[C@H]2CSSCCC=C[C@H](CC(=O)N[C@H](C(C)C)C(=O)N2)OC(=O)[C@H](C(C)C)NC1=O`: the viability (% of control) was determined as 4.69%. Regarding `CC(C)(O)CCc1ccc(OCc2cc(-c3cccc(OC(F)F)c3)c3ncccc3c2)cc1`, the viability (% of control) was 75.3%.

As for `COC(=O)C1=C(C)NC(C)=C(C(=O)OCCN2CCN(C(c3ccccc3)c3ccccc3)CC2)C1c1cccc([N+](=O)[O-])c1` (stereo not given), the viability (% of control) came out at 108%. As for `CC[C@H]1CN2CCc3cc(OC)c(OC)cc3[C@H]2C[C@@H]1C[C@@H]1NCCc2cc(OC)c(OC)cc21`, the viability (% of control) turned out to be 6.78%.

In the case of `CC(C)(O)c1cc2nc(-c3cnc(N)nc3)nc(N3CCOCC3)c2s1`, the viability (% of control) is 24%. Regarding `C=CCn1c(=O)c2cnc(Nc3ccc(N4CCN(C)CC4)cc3)nc2n1-c1cccc(C(C)(C)O)n1`, the viability (% of control) came out at 16.4%. On to `Cc1ccc(C(N)=O)cc1Nc1nccc(-c2cn(C(C)C)c3cnccc23)n1`, for which the viability (% of control) was found to be 3.01%.

Regarding `O=C(NCCCNc1nc(Nc2cccc(NC(=O)N3CCCC3)c2)ncc1I)c1cccs1`, the viability (% of control) is 2.96%.

As for `CC[C@@]1(O)C(=O)OCc2c1cc1n(c2=O)Cc2cc3cc(O)ccc3nc2-1`, the viability (% of control) was found to be 3.68%. As for `CC(=O)Nc1nc(C)c(-c2ccc(Cl)c(S(=O)(=O)NCCO)c2)s1`, the viability (% of control) amounted to 18.7%. As for `O=C(Nc1cn[nH]c1-c1nc2ccc(CN3CCOCC3)cc2[nH]1)NC1CC1`, the viability (% of control) was 3.55%. With `CC(C)c1ccc(Cn2ccc3c4c(N)nc(NC5CC5)nc4ccc32)cc1`, the viability (% of control) was 4.41%. The value for `Nc1nc(-c2nn(Cc3ccccc3F)c3ncccc23)nc(N)c1N1CCOCC1` was 101%; that for `CC(=O)Nc1sc2c(c1-c1nc3ccccc3s1)CNC2` was 4.86%. Turning to `C1=CCOCc2cc(ccc2OCCN2CCCC2)Nc2nccc(n2)-c2cccc(c2)OCC1`, the viability (% of control) was determined as 5.28%. For the compound `C[C@@H]1COC(Nc2ccc3ncnc(Nc4ccc(OCc5nccs5)c(Cl)c4)c3c2)=N1`, the viability (% of control) worked out at 13%.

Turning to `COc1ccc(C(=O)CC2(O)C(=O)Nc3c(Cl)ccc(Cl)c32)cc1` (stereo not given), the viability (% of control) was 11.2%. As to `Cc1ccc2nc(NC(=O)CSc3nc4c(c(=O)n3-c3ccccc3)SCC4)sc2c1`, the viability (% of control) was 15.8%. Regarding `NC(=O)c1c(OCc2c(F)cc(Br)cc2F)nsc1NC(=O)NCCCCN1CCCC1`, the viability (% of control) turned out to be 4.13%.

As for `O=C(C=Cc1cccnc1)NCCCCC1CCN(C(=O)c2ccccc2)CC1`, the viability (% of control) worked out at 4.19%. Turning to `C=CC(=O)N1CCC[C@@H](n2nc(-c3ccc(Oc4ccccc4)cc3)c3c(N)ncnc32)C1`, the viability (% of control) worked out at 6.59%. Consider `O=C(NC1CCNCC1)c1[nH]ncc1NC(=O)c1c(Cl)cccc1Cl`, for which the viability (% of control) was 2.11%. With `Cc1nc2ccc(CN(C)c3ccc(C(=O)N[C@@H](CCC(=O)O)C(=O)O)s3)cc2c(=O)[nH]1`, the viability (% of control) was determined as 32.8%. Regarding `O=C(Nc1ncc(-c2cc(C(F)F)nn2-c2c(Cl)cccc2Cl)s1)C1CC1`, the viability (% of control) stood at 9.09%. The value for `CCOc1ccccc1OCCNC(C)Cc1ccc(OC)c(S(N)(=O)=O)c1` (stereo not given) was 97.4%. The value for `Cc1cnc(-c2cnc(NCCNc3ccc(C#N)cn3)nc2-c2ccc(Cl)cc2Cl)[nH]1` was 38.3%; that for `Fc1cc(-c2cccc3ncc(-c4cnn(C5CCNCC5)c4)nc23)cc(F)c1CN1CCOCC1` was 5.7%. Regarding `CCN(CC)CCCCNc1ncc2cc(-c3cc(OC)cc(OC)c3)c(NC(=O)NC(C)(C)C)nc2n1`, the viability (% of control) was determined as 1.79%. In the case of `C1Cc2[nH]nc(-c3nn[nH]n3)c2C1`, the viability (% of control) was found to be 98.5%. With `C[C@@H](Oc1cc(-c2cnn(C3CCNCC3)c2)cnc1N)c1c(Cl)ccc(F)c1Cl`, the viability (% of control) is 3.63%. As for `Cc1cc(CN2CCN(c3c(Br)cnc4nc(-c5ccc(N6CCN(C)CC6)cc5)[nH]c34)CC2)no1`, the viability (% of control) is 2.79%. With `CN1CCN(Cc2ccc(NC(=O)Nc3ccc(Oc4cc(NC(=O)C5CC5)ncn4)cc3)cc2C(F)(F)F)CC1`, the viability (% of control) is 0.746%. As to `COc1cc(OC2CCN(C)CC2)ccc1Nc1ncc2c(n1)n(C1CCCC1)c(=O)n2C`, the viability (% of control) came out at 3.73%. `O=C(O)c1ccc2cc(-c3ccc(O)c(C45CC6CC(CC(C6)C4)C5)c3)ccc2c1`: the viability (% of control) was 7.6%. In the case of `CCOc1cc2ncc(C#N)c(Nc3ccc(F)c(Cl)c3)c2cc1NC(=O)C=CCN(C)C`, the viability (% of control) is 9.88%.

For the compound `COc1cc(C(C)C)c2c(c1)S(=O)(=O)N(COc1cc(=O)n3cccc(OCCN4CCCCC4)c3n1)C2=O`, the viability (% of control) came to 10.9%. Turning to `COc1cccc(Nc2c(C(N)=O)cnc3c(C)cc(S(=O)(=O)c4cccc(C(=O)N(C)C)c4)cc23)c1`, the viability (% of control) came to 108% [at 23.2 µM].

These data come from PubChem BioAssay (NCATS).
